The supplement of paper PMC6992640

system: WHIM30 (cells of a triple-negative basal-like breast cancer xenograft); assay: cell viability of combination (% of vehicle); higher = less cytotoxic; conditions: 1 µM; 72 h; partner dose: 10 nM
Description: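 PDX cells were treated for 72 h with each drug at 1 µM plus carfilzomib (10 nM; 100 nM for WHIM2). Luciferase viability is expressed as percent of vehicle.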

| SMILES | cell viability of combination |
| --- | --- |
| N.N.O=C([O-])C1(C(=O)[O-])CCC1.[Pt+2] [Carboplatin] + CC(C)C[C@H](NC(=O)[C@H](CCc1ccccc1)NC(=O)CN1CCOCC1)C(=O)N[C@@H](Cc1ccccc1)C(=O)N[C@@H](CC(C)C)C(=O)[C@@]1(C)CO1 [Carfilzomib] | 22.9 |
| CC(CCC(=O)O)C1CCC2C3CCC4CC(O)CCC4(C)C3CCC12C (stereo not given) [Lithocholic Acid] + CC(C)C[C@H](NC(=O)[C@H](CCc1ccccc1)NC(=O)CN1CCOCC1)C(=O)N[C@@H](Cc1ccccc1)C(=O)N[C@@H](CC(C)C)C(=O)[C@@]1(C)CO1 [Carfilzomib] | 21.6 |
| CN(C)c1ccc(O)c2c1CC1CC3C(N(C)C)C(=O)C(C(N)=O)=C(O)C3(O)C(=O)C1=C2O.Cl (stereo not given) [Minocycline HCl] + CC(C)C[C@H](NC(=O)[C@H](CCc1ccccc1)NC(=O)CN1CCOCC1)C(=O)N[C@@H](Cc1ccccc1)C(=O)N[C@@H](CC(C)C)C(=O)[C@@]1(C)CO1 [Carfilzomib] | 26.4 |
| CCOC(=O)c1c(CSc2ccccc2)n(C)c2cc(Br)c(O)c(CN(C)C)c12.Cl [Arbidol HCl] + CC(C)C[C@H](NC(=O)[C@H](CCc1ccccc1)NC(=O)CN1CCOCC1)C(=O)N[C@@H](Cc1ccccc1)C(=O)N[C@@H](CC(C)C)C(=O)[C@@]1(C)CO1 [Carfilzomib] | 22 |
| CC(C)CC(NC(=O)CNC(=O)c1cc(Cl)ccc1Cl)B(O)O (stereo not given) + CC(C)C[C@H](NC(=O)[C@H](CCc1ccccc1)NC(=O)CN1CCOCC1)C(=O)N[C@@H](Cc1ccccc1)C(=O)N[C@@H](CC(C)C)C(=O)[C@@]1(C)CO1 [Carfilzomib] | 9.5 |
| COC(=O)NC(C(=O)N1CCCC1c1ncc(-c2ccc(-c3ccc(-c4cnc(C5CCCN5C(=O)C(NC(=O)OC)C(C)C)[nH]4)cc3)cc2)[nH]1)C(C)C (stereo not given) + CC(C)C[C@H](NC(=O)[C@H](CCc1ccccc1)NC(=O)CN1CCOCC1)C(=O)N[C@@H](Cc1ccccc1)C(=O)N[C@@H](CC(C)C)C(=O)[C@@]1(C)CO1 [Carfilzomib] | 25.3 |
| CC(C)C[C@H](NC(=O)[C@H](Cc1ccccc1)NC(=O)c1cnccn1)B(O)O [Bortezomib] + CC(C)C[C@H](NC(=O)[C@H](CCc1ccccc1)NC(=O)CN1CCOCC1)C(=O)N[C@@H](Cc1ccccc1)C(=O)N[C@@H](CC(C)C)C(=O)[C@@]1(C)CO1 [Carfilzomib] | 5.02 |
| CC(C)C1=CC(=C2NNC(=O)N2c2ccc3c(ccn3C)c2)C(=O)C=C1O [Ganetespib (STA-9090)] + CC(C)C[C@H](NC(=O)[C@H](CCc1ccccc1)NC(=O)CN1CCOCC1)C(=O)N[C@@H](Cc1ccccc1)C(=O)N[C@@H](CC(C)C)C(=O)[C@@]1(C)CO1 [Carfilzomib] | 23.7 |
| Clc1ccc(C(Cn2ccnc2)OCc2ccc(Sc3ccccc3)cc2)c(Cl)c1.O=[N+]([O-])O (stereo not given) [Fenticonazole Nitrate] + CC(C)C[C@H](NC(=O)[C@H](CCc1ccccc1)NC(=O)CN1CCOCC1)C(=O)N[C@@H](Cc1ccccc1)C(=O)N[C@@H](CC(C)C)C(=O)[C@@]1(C)CO1 [Carfilzomib] | 21.1 |
| Clc1ccc(COC(Cn2ccnc2)c2ccc(Cl)cc2Cl)cc1.O=[N+]([O-])O (stereo not given) [Econazole nitrate] + CC(C)C[C@H](NC(=O)[C@H](CCc1ccccc1)NC(=O)CN1CCOCC1)C(=O)N[C@@H](Cc1ccccc1)C(=O)N[C@@H](CC(C)C)C(=O)[C@@]1(C)CO1 [Carfilzomib] | 17.7 |
| CC(C)COc1ccc(CNC(=O)N(Cc2ccc(F)cc2)C2CCN(C)CC2)cc1 [Pimavanserin] + CC(C)C[C@H](NC(=O)[C@H](CCc1ccccc1)NC(=O)CN1CCOCC1)C(=O)N[C@@H](Cc1ccccc1)C(=O)N[C@@H](CC(C)C)C(=O)[C@@]1(C)CO1 [Carfilzomib] | 15.8 |
| COc1cc(Nc2ncc(F)c(Nc3ccc4c(n3)N(COP(=O)(O)O)C(=O)C(C)(C)O4)n2)cc(OC)c1OC [Fostamatinib (R788)] + CC(C)C[C@H](NC(=O)[C@H](CCc1ccccc1)NC(=O)CN1CCOCC1)C(=O)N[C@@H](Cc1ccccc1)C(=O)N[C@@H](CC(C)C)C(=O)[C@@]1(C)CO1 [Carfilzomib] | 16.9 |
| CN(C)c1ccc(C(=C2C=CC(=[N+](C)C)C=C2)c2ccc(N(C)C)cc2)cc1.[Cl-] [Crystal Violet] + CC(C)C[C@H](NC(=O)[C@H](CCc1ccccc1)NC(=O)CN1CCOCC1)C(=O)N[C@@H](Cc1ccccc1)C(=O)N[C@@H](CC(C)C)C(=O)[C@@]1(C)CO1 [Carfilzomib] | 6 |
| C#Cc1cccc(Nc2ncnc3cc(OCCOC)c(OCCOC)cc23)c1 [Erlotinib] + CC(C)C[C@H](NC(=O)[C@H](CCc1ccccc1)NC(=O)CN1CCOCC1)C(=O)N[C@@H](Cc1ccccc1)C(=O)N[C@@H](CC(C)C)C(=O)[C@@]1(C)CO1 [Carfilzomib] | 27.4 |
| Cc1nc(NC(=O)N2CCCC2C(N)=O)sc1-c1ccnc(C(C)(C)C(F)(F)F)c1 (stereo not given) + CC(C)C[C@H](NC(=O)[C@H](CCc1ccccc1)NC(=O)CN1CCOCC1)C(=O)N[C@@H](Cc1ccccc1)C(=O)N[C@@H](CC(C)C)C(=O)[C@@]1(C)CO1 [Carfilzomib] | 20 |
| C=CC(=O)Nc1cc(Nc2nccc(-c3cn(C)c4ccccc34)n2)c(OC)cc1N(C)CCN(C)C + CC(C)C[C@H](NC(=O)[C@H](CCc1ccccc1)NC(=O)CN1CCOCC1)C(=O)N[C@@H](Cc1ccccc1)C(=O)N[C@@H](CC(C)C)C(=O)[C@@]1(C)CO1 [Carfilzomib] | 17.5 |
| CC(C)CC(NC(=O)C(NC(=O)c1cccc(-c2ccccc2)n1)C(C)O)B(O)O (stereo not given) + CC(C)C[C@H](NC(=O)[C@H](CCc1ccccc1)NC(=O)CN1CCOCC1)C(=O)N[C@@H](Cc1ccccc1)C(=O)N[C@@H](CC(C)C)C(=O)[C@@]1(C)CO1 [Carfilzomib] | 8.71 |
| COCCn1c2c([n+](Cc3cnccn3)c1C)C(=O)c1ccccc1C2=O.[Br-] + CC(C)C[C@H](NC(=O)[C@H](CCc1ccccc1)NC(=O)CN1CCOCC1)C(=O)N[C@@H](Cc1ccccc1)C(=O)N[C@@H](CC(C)C)C(=O)[C@@]1(C)CO1 [Carfilzomib] | 6.3 |
| COc1cc(Nc2c(C#N)cnc3cc(OCCCN4CCN(C)CC4)c(OC)cc23)c(Cl)cc1Cl [Bosutinib (SKI-606)] + CC(C)C[C@H](NC(=O)[C@H](CCc1ccccc1)NC(=O)CN1CCOCC1)C(=O)N[C@@H](Cc1ccccc1)C(=O)N[C@@H](CC(C)C)C(=O)[C@@]1(C)CO1 [Carfilzomib] | 20.9 |
| CCOC(=O)C1=C(COCCN)NC(C)=C(C(=O)OC)C1c1ccccc1Cl.O=S(=O)(O)c1ccccc1 (stereo not given) [Amlodipine Besylate] + CC(C)C[C@H](NC(=O)[C@H](CCc1ccccc1)NC(=O)CN1CCOCC1)C(=O)N[C@@H](Cc1ccccc1)C(=O)N[C@@H](CC(C)C)C(=O)[C@@]1(C)CO1 [Carfilzomib] | 16.5 |
